13 compounds from PubChem BioAssay (NCATS) can be followed below.

The target in assay [1] is Tumor susceptibility gene 101 protein (Homo sapiens) (UniProt Q99816). Kind of assay: qHTS Assay for Iinhibitors of HIV-1 Budding by Blocking the Interaction of PTAP/TSG101: Hit Validation (AID 651600). Also: nearly all actives have a fitted effect of over 70% in size. Also: potency is read from the fitted curve at half-maximal effect. In a few lines: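 FITC-PTAP peptide (50 nM final) binding to Tsg101 binding domain (10 uM final) was measured by polarization after 20 min at r.t. with compounds, in 10 mM HEPES pH 7.5 buffer with 0.15 M NaCl and 0.01% Tween 20.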
Chain of Tumor susceptibility gene 101 protein (Homo sapiens) (Q99816 whole entry, looked up, the tested form may be a part): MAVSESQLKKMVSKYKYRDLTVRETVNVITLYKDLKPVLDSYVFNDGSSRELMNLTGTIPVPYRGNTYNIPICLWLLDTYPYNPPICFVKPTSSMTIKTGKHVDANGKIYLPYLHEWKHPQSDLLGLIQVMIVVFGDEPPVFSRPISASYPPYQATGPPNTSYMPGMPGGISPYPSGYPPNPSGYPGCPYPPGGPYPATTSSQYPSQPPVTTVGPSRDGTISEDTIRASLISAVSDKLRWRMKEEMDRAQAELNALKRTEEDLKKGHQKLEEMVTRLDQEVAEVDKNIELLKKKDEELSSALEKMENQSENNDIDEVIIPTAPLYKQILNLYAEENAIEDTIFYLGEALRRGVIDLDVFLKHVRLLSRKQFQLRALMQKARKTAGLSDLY

Assay [2] deals with Rap guanine nucleotide exchange factor 3 (Homo sapiens) (UniProt O95398). Nature of the assay: Confirmatory qHTS for antagonist of cAMP-regulated guanine nucleotide exchange factor 3 (EPAC1) (AID 1645880).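 Also: plate controls were DMSO only for no effect and full effect of the ATA control for full effect; nearly all actives have a fitted effect of over 55% in size.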 The note with it: EPAC1 Rap1B-BODIPY-GDP exchange, fluorescence; activity, negative = inhibition: at 115 µM (top of the series). In a few lines:
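Released BODIPY-GDP fluoresces less than Rap1-bound BODIPY-GDP; the signal is followed at 480/540 nm at 5-min intervals over 30 min, after 5 min at room temperature. Reactions contain 100 nM EPAC1, 250 nM RAP1B-BODIPY-GDP and 50 uM GDP; results are normalized to ATA and DMSO.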

Assay [3] has as its target Rap guanine nucleotide exchange factor 4 (Homo sapiens) (UniProt Q8WZA2). Nature of the assay: Confirmatory qHTS for agonist of cAMP-regulated guanine nucleotide exchange factor 4 (EPAC2) (AID 1645884).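 Also: nucleotide exchange releases bodipy-GDP from Rap1 and this lowers its fluorescence; nearly all actives have a fitted effect of over 65% in size.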 Also: potency is read from the fitted curve at half-maximal effect.
Assay [4] shares this target. Kind of assay: Confirmatory qHTS for antagonist of cAMP-regulated guanine nucleotide exchange factor 4 (EPAC2) (AID 1645885). Also: nearly all actives have a fitted effect of over 25% in size. Also: potency is read from the fitted curve at half-maximal effect. In general terms: Quantitative high-throughput screening tests each substance at several concentrations.
The target in assay [5] is Rap guanine nucleotide exchange factor 3 (Homo sapiens) (UniProt O95398). Kind of assay: Counterscreen qHTS for antagonist of cAMP-regulated guanine nucleotide exchange factor 3 (EPAC1) (AID 1645888). Also: % of control where 0% means no effect. In a few lines: (§1)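 Rap1B–BODIPY-GDP (250 nM) with 50 uM GDP; compounds pin-transferred to 9.74 nM–152 uM final (activator) or from 7.32 nM upwards (inhibitor). Fluorescence Ex/Em 480/540 nm read at 5 and 30 min, then after adding cAMP or buffer, at room temperature.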
Chain of Rap guanine nucleotide exchange factor 3 (Homo sapiens) (O95398 whole entry, looked up): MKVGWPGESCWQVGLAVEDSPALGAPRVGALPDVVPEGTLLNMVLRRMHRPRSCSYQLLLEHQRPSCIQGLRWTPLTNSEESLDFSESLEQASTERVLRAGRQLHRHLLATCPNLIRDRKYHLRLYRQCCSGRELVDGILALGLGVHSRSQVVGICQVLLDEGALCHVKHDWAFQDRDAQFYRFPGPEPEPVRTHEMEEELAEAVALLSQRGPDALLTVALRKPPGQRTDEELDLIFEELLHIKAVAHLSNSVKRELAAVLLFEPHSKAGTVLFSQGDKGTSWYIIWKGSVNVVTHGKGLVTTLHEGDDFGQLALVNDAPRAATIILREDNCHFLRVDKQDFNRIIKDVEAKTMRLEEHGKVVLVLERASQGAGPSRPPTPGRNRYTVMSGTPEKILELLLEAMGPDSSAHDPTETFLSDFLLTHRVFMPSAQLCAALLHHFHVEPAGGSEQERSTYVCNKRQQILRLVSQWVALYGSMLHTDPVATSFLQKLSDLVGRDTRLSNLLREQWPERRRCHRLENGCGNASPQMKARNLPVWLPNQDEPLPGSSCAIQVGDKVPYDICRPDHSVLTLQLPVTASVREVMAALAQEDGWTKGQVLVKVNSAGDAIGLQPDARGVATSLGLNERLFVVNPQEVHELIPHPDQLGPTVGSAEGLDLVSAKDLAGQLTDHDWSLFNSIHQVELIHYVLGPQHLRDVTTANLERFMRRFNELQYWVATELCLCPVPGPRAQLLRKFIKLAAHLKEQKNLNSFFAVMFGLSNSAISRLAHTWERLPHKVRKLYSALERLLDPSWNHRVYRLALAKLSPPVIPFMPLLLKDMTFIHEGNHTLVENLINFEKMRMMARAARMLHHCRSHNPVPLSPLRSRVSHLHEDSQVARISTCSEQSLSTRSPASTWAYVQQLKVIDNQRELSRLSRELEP
In general terms: Counterscreens check selectivity or assay interference.

The target is the same in assay [6]. Nature of the assay: Counterscreen qHTS for agonist of cAMP-regulated guanine nucleotide exchange factor 3 (EPAC1) (AID 1645889). Also: nearly all actives have a fitted effect of over 40% in size. Also: potency is read from the fitted curve at half-maximal effect. As to activation: % of control where 0% means no effect. In a few lines: as §1
The target of assay [7] is Lysosomal acid glucosylceramidase (Homo sapiens) (UniProt P04062). Kind of assay: Glucocerebrosidase-p2 (AID 348; in the data active = potency below about 10 µM; also: potency is read from the fitted curve at half-maximal effect). Conditions: purified GBA, blue fluorogenic substrate, 40 min. The method, boiled down: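 Normal human glucocerebrosidase (0.2 nM) with blue fluorogenic substrate (80 uM final) in citrate/phosphate pH 5.9 with 10mM sodium taurocholate, 0.01% tween-20; 40 min RT, NaOH/glycine stop; fluorescence Ex 365/Em 440; AC50 from a titration from 0.6 nM upwards.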
Chain of Lysosomal acid glucosylceramidase (Homo sapiens) (P04062 whole entry, looked up): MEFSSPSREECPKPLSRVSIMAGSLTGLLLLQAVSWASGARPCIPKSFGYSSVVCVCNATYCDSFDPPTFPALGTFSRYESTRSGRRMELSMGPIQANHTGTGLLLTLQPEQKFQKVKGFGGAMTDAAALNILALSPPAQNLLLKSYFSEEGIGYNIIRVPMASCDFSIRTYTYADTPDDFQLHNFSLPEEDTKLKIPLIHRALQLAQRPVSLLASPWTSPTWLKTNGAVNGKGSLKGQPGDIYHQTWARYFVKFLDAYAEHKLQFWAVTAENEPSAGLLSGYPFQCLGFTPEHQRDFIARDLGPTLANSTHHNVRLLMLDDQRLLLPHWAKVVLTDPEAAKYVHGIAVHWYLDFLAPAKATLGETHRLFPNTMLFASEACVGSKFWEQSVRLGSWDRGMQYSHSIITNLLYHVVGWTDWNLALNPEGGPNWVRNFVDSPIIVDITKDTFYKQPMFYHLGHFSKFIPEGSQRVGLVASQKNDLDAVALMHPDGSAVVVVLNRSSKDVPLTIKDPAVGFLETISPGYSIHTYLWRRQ

A short description of assay [8]: AP1 Signaling Pathway (AID 357; active = well fitted curve in either direction with a large enough effect, not every such curve was filed as active; also: % is scaled to controls: 0 for no effect and ±100 for the full control effect). The note with it: ME-180 AP-1-bla reporter, EGF-induced, beta-lactamase ratio, 5 h; at 7.69 µM (top of the series) unless noted. In a few lines: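 Cells are seeded overnight, exposed to compound titrations and an EC50 level of EGF for 5 hours at 37 °C, then loaded with CCF4 dye for 2.5 hours. Beta-lactamase activity under the AP-1 element is read as a blue/green ratio.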

The target of assay [9] is Cytochrome P450 1A2 (Homo sapiens) (UniProt P05177). Nature of the assay: p450-cyp1a2 (AID 410; calls by dose curve; also: potency is read from the fitted curve at half-maximal effect). The method, boiled down: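 Read-out is luminescence from luciferin produced by CYP1A2 demethylation of Luciferin-ME (100uM, at Km). Detection reagent stopped the 60 min NADPH-dependent reaction; signals were normalized to 57 uM furafylline.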
Chain of Cytochrome P450 1A2 (Homo sapiens) (P05177 whole entry, looked up): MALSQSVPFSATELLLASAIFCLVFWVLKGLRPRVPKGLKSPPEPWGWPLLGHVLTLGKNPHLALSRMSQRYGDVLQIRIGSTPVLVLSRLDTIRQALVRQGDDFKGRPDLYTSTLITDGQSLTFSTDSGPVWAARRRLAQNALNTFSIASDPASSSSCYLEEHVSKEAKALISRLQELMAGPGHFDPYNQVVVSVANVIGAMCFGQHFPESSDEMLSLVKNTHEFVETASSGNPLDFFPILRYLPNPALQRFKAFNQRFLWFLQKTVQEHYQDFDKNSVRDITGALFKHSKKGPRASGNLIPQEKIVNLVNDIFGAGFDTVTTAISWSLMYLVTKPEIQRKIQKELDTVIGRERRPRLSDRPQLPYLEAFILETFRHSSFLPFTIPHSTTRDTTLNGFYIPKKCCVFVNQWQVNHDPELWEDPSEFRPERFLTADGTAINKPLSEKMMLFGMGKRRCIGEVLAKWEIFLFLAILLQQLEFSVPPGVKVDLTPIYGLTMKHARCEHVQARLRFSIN
The nature of assay [10]: NFAT Signaling Pathway (AID 444; active = well fitted curve in either direction with a large enough effect, not every such curve was filed as active;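 also: carbachol stimulus at about its EC50 of 1 µM final; % is scaled to controls: 0 for no effect and ±100 for the full control effect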). Conditions: Jurkat NFAT-bla M1, carbachol, beta-lactamase ratio, 5 h; at 7.69 µM (top of the series) unless noted. The method, boiled down: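 Jurkat cells with NFAT-driven β-lactamase reporter and co-expressed M1 receptor, stimulated with carbachol (final 1 uM, ~EC50), compound titration, 5 h at 37 °C. CCF4 loaded 1 h at RT; 460/530 nm ratio gave %activity and AC50.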

Assay [11] in a line: Stat Signaling Pathway (AID 446; active = well fitted curve in either direction with a large enough effect, not every such curve was filed as active;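 also: ME-180 cervical cancer cells given 40 pM IL-6 alongside compound; SIE-controlled beta-lactamase reporter measured as 460/530 nm FRET emission ratio; % is scaled to controls: 0 for no effect and ±100 for the full control effect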). In a few lines: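 Emission at 460 and 530 nm (excitation 405 nm) reports SIE-controlled beta-lactamase in ME-180 cells. Cells received compound with 40 pM IL-6 for 5 hrs at 37 C; data scaled between 300 pM IL-6 and 125 nM JAK-inhibitor controls.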
Assay [12] has as its target Glucocorticoid receptor (Homo sapiens) (UniProt P04150). Nature of the assay: GR-EFC Redistribution (AID 451; calls by dose curve; also: potency is read from the fitted curve at half-maximal effect). Conditions: CHO-K1 GR-EFC translocation, beta-gal luminescence, 2 h. The method, boiled down:
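CHO-K1 cells expressing nuclear EA and GR-ED fragments of b-gal; compounds titrated up to 46 uM final, 2 h at 37 C. GR nuclear translocation read as complemented b-gal luminescence after 1 h RT detection.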

In assay [13] the target is Mitogen-activated protein kinase 10 (Mus musculus) (UniProt Q61831). Kind of assay: JNK3 AlphaScreen Assay (AID 530; active = well fitted curve in either direction with a large enough effect, not every such curve was filed as active;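 also: kinase came from lysate of stimulated human HepG2 cells; signal reports phosphorylation of biotinylated GST-cJun 1-79 at Ser73 with 10 µM ATP; % is scaled to controls: 0 for no effect and ±100 for the full control effect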). In a few lines:
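HepG2 lysate (IL-1b/TNFa pre-activated) + biotin-GST-cJun 1-79 + anti-pSer73 cJun; cpd titration, 15 min RT; ATP 10 uM start; Tris pH 7.6, MgCl2, DTT, vanadate; beads in EDTA buffer; AlphaScreen.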

Assay [14] concerns the target 3',5'-cyclic-AMP phosphodiesterase 4B (Homo sapiens) (UniProt Q07343). Kind of assay: qHTS Assay for Inhibitors of PDE-IV (AID 607; active = well fitted activation curve with a large enough effect in the main read-out, with a control signal flat, not every such curve was filed as active; also: % of control where 0% means no effect). In a few lines: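 The readout is membrane depolarisation from a cAMP-sensing CNG channel, detected with a potential dye at ex 535/em 590. Cells were HEK293-derived (endogenous PDE-IV) at 1000 cells/well, titrated up to 22.9 uM final.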

The target in assay [15] is Cytochrome P450 3A4 (Homo sapiens) (UniProt P08684). Kind of assay: qHTS Assay for Inhibitors and Substrates of Cytochrome P450 3A4 (AID 884). Also: potency is read from the fitted curve at half-maximal effect; nearly all actives have a fitted effect of over 50% in size. The method, boiled down: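 Luminescent readout of luciferin produced by CYP3A4 (20 nM) dealkylation of Luciferin-PPXE, 25 uM (its KM). NADPH-driven reaction ran 60 min at RT after 10 min compound preincubation; data scaled to 57 uM ketoconazole as 100% inhibition.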
Chain of Cytochrome P450 3A4 (Homo sapiens) (P08684 whole entry, looked up): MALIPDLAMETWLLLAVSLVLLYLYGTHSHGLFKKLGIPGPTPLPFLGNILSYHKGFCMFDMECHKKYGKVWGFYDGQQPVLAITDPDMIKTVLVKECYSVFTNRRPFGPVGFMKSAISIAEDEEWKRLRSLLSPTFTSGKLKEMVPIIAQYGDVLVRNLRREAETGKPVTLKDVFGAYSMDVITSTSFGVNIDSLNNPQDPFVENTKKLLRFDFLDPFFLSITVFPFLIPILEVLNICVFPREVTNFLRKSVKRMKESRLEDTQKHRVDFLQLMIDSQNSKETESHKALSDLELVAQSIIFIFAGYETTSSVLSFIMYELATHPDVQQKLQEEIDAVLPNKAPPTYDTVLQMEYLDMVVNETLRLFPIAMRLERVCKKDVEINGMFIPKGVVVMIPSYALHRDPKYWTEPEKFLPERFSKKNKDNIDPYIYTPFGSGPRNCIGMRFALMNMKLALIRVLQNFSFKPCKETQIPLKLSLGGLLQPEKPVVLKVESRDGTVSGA

Assay [16] shares this target. Nature of the assay: qHTS Assay for Activators of Cytochrome P450 3A4 (AID 885). Also: nearly all actives have a fitted effect of over 65% in size. The method, boiled down:
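Activators are scored by enhanced luminescence from CYP3A4 conversion of luciferin-PPXE (25uM, equal to KM) to luciferin, after 60 min at RT with an NADPH-regenerating system.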

The nature of assay [17]: qHTS Assay for Identification of Small Molecule Agonists for Hypoxia Response Element Signaling Pathway (AID 914; active = well fitted activation curve with a large enough effect in the signal ratio, with a control signal flat, not every such curve was filed as active; the % refers to the signal ratio; also: % of control where 0% means no effect). Conditions: ME-180 (cervical carcinoma) HRE-bla reporter, beta-lactamase ratio, CoCl2, 17 h; activation: stronger effect = higher value. In a few lines:
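HRE-bla ME-180 cells with beta-lactamase reporter under hypoxia response element, compounds with EC50 CoCl2 for 17 hours at 37 C. CCF4 substrate, 460nm/530nm emission ratio gave %Activity; AC50 from titration series.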

Structures are written as SMILES. Unmarked numbers belong to inactive results. Records with an inconclusive call do not appear. The source made the active and inactive calls. Unless noted, calls follow the shape of the dose curve; as a rule, active = well fitted curve in the direction sought with a large enough effect; inconclusive = small, poorly fitted or top-dose-only effect, or another doubt; inactive = no such curve, though single readings can be large; an effect the other way counts as inactive or inconclusive.

Chain of Rap guanine nucleotide exchange factor 4 (Homo sapiens) (Q8WZA2 whole entry, looked up): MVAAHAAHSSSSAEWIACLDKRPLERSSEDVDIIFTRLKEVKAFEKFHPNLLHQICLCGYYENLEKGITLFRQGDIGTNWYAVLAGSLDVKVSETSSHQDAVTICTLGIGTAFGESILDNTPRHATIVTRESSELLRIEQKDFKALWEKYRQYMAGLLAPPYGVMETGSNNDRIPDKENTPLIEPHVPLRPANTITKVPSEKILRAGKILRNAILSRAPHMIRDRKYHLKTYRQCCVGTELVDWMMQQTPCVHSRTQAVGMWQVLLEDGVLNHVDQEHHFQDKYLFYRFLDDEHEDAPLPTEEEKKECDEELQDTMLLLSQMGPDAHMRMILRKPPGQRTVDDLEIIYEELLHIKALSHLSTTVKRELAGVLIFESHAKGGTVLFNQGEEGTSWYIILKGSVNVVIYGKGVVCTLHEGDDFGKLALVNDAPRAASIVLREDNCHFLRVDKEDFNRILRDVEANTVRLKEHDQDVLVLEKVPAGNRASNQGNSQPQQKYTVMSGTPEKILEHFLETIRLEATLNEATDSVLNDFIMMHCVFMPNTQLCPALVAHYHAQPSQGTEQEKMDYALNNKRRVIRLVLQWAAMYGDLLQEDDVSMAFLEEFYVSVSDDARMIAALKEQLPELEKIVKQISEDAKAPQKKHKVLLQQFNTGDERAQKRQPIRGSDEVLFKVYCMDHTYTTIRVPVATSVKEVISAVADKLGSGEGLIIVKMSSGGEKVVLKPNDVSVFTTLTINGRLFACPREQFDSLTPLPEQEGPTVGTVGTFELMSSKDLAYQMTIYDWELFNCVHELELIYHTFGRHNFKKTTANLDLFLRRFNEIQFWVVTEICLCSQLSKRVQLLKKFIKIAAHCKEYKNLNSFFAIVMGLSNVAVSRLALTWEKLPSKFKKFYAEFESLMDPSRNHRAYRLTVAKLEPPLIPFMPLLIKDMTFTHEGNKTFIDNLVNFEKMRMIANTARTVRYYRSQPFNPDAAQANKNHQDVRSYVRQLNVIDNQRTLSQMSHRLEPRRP
Chain of Glucocorticoid receptor (Homo sapiens) (P04150 whole entry, looked up, the tested form may be a part): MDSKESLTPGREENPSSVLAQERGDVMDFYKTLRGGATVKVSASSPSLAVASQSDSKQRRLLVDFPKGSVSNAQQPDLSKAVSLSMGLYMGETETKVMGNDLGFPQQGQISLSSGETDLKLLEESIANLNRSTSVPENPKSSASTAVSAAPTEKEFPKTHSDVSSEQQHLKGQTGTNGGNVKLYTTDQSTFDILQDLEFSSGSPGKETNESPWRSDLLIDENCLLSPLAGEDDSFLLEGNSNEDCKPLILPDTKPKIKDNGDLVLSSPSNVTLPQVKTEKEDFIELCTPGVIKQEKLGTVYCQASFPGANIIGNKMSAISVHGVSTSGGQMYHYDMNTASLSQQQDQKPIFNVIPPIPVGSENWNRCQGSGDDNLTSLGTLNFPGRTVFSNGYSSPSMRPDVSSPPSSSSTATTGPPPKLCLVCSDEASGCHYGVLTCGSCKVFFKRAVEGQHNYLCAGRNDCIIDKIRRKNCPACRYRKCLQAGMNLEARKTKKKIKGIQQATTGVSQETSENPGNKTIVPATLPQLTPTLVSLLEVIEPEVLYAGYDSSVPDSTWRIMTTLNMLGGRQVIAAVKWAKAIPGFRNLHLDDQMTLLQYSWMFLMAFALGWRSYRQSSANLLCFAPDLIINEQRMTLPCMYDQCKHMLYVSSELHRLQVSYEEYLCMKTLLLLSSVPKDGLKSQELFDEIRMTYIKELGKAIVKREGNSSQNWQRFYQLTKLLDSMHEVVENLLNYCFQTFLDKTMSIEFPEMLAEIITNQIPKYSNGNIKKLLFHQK

`O=C1CCNc2ccc(-c3ccccc3)cc21`: the Potency in assay [1] was 8.19 µM (active); in assay [3], 112 µM (active); in assay [6] it was 56.2 µM (active). The Potency entry in assay [2], in [4] and in assay [5] was “inactive” each time.

With `CCN1CCc2c(sc(NC(=O)CSc3ccccc3)c2-c2nc3ccccc3s2)C1`, the Potency result in assay [1], in [2], in assay [3] and in [5] was “inactive” in each case. The Potency in assay [4] is 3.79 µM (active).

Regarding `Nc1ccc2nc3c(=O)n(CCc4ccccc4)c(=O)[nH]c3nc2c1`, the Potency in assay [1] was 3.26 µM (active); in assay [3] it was 100 µM (active); in assay [4], 42.6 µM (active); in assay [6], 70.8 µM (active). For the same compound, the Potency result in assay [2] and in assay [5] was “inactive” each time.

For `Cc1cccc(N2C(=O)c3cccc4c(N)ccc(c34)C2=O)c1`, the Potency in [1] was 2.31 µM (active); in assay [3] it was 112 µM (active); in [4], 84.9 µM (active); in assay [6] it was 70.8 µM (active). For the same compound, in [2], the Potency result was “inactive”.

As to `Cc1ccc[n+](-c2nc([O-])sc2C=O)c1`, the Potency is 4.61 µM (active) in assay [1], 100 µM (active) in assay [3] and 39.8 µM (active) in [6]. The Potency result in assay [2], in assay [4] and in assay [5] was “inactive” throughout.

On to `COc1cccc2c1C(=O)c1c(O)c3c(c(O)c1C2=O)CC(O)(C(=O)CO)CC3OC1CC(N(C)C)C(O)C(C)O1` (stereo not drawn), for which, in assay [1], the Potency is 4.61 µM (active). Moreover, the Potency entry in [2] and in assay [4] was “inactive” each time. For the same compound, in assay [3], the activation is 8.33% [at 17.1 µM, percent relative to cAMP agonist control]. Besides, in [5], the activity change, negative = inhibition was 33.3% [at 30.8 µM].

On to `CNC(=O)c1csc(Cc2c(Cl)sc3ccc(Cl)cc23)n1`, for which the Potency entry in assay [2], in assay [4] and in assay [5] was “inactive” throughout.

For `COC(=O)c1cc2oc(C)cc2n1Cc1ccc(C)cc1`, the Potency entry in assay [2], in assay [3], in assay [5] and in [6] was “inactive” in each case.

On to `N#CC(C#N)=C1C=C2C=C(N3CCCCCC3)CCC2CC1` (stereo not drawn), for which the Potency result in assay [2] and in assay [4] was “inactive” in each case.

As to `Cc1ccc(N=Cc2c(O)n(-c3nccs3)c(=O)c3ccccc23)c(C)c1`, the Potency entry in assay [2] and in [4] was “inactive” in each case. The activity change, negative = inhibition in assay [5] was 7.45% [at 30.8 µM].

Regarding `CCCN(CCC)c1ccc(/C=C/c2ccnc3ccccc23)cc1`, the Potency entry in [2] and in assay [4] was “inactive” each time.

Take `Cc1ccc(NC(=O)CSc2nnc(-c3cc4occc4n3C)n2-c2ccccc2C)c(Cl)c1`: the Potency entry in assay [2], in [3] and in assay [5] was “inactive” throughout.

On to `COc1ccc(Oc2ncc3nc(C)c(=O)n(Cc4cccs4)c3n2)cc1`, for which the Potency in assay [7] is greater than 11.4 µM; in assay [9] it was 10 µM (active); in [12], greater than 46 µM; in assay [15] it was 3.16 µM (active). Moreover, the activity change, negative = inhibition was 4.45% in assay [8] and -5.89% in assay [10]. Moreover, the result in assay [11] and in assay [16] was inactive. The Potency result in assay [13], in assay [14], in assay [2] and in assay [3] was “inactive” throughout. Further, the activation in assay [17] was -21.2%.
